“And” between values parts separate entries of the source, which are not always exact repeats. Equal entries are not always repeated. Compounds without any hit were thinned out: in the full panel of roughly 79,000, 15% have a hit. The source holds several records for some structures; these can differ, active in one and inactive in another. The source made the active and inactive calls. Cut-off read from the data, not from the text of the source: active = growth inhibition above about 70%; inactive = the rest.
Legend:
[1] = NCI Yeast Anticancer Drug Screen. Data for the rad50 strain (AID 155);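 note: 0% = growth of vehicle-only cultures of the same strain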; settings: S. cerevisiae rad50 strain growth inhibition, stronger effect = higher value
Method in brief: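 Yeast carrying a defined DNA repair defect were exposed to test compounds, and growth was compared with vehicle-treated controls to give percent inhibition.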

[2] = NCI Yeast Anticancer Drug Screen. Data for the mec2-1 strain (AID 157); settings: S. cerevisiae mec2-1 strain, stronger effect = higher value
Method in brief: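 Cells of the genetically defined mec2-1 yeast strain are incubated with test compound. Inhibition of growth is calculated against vehicle-treated controls.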

[3] = NCI Yeast Anticancer Drug Screen. Data for the sgs1 mgt1 strain (AID 161);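 note: 0% = growth of cultures given vehicle only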; settings: S. cerevisiae sgs1 mgt1 strain, stronger effect = higher value
Method in brief: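 Mutant yeast exposed to compound; growth scored against vehicle-only wells.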

[4] = NCI Yeast Anticancer Drug Screen. Data for the cln2 rad14 strain (AID 165);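 note: 0% = growth equal to vehicle treated cultures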; settings: S. cerevisiae cln2 rad14 strain, stronger effect = higher value
Method in brief: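 The screen exposed genetically defined yeast (cln2 rad14) to test compounds and scored growth inhibition relative to vehicle-treated controls.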

[5] = NCI Yeast Anticancer Drug Screen. Data for the bub3 strain (AID 167); settings: S. cerevisiae bub3 mutant strain, stronger effect = higher value
Method in brief: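 Compounds were applied to a genetically altered yeast strain carrying a cell-cycle control defect. Growth inhibition was scored against vehicle-treated controls.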

[6] = NCI Yeast Anticancer Drug Screen. Data for the mlh1 rad18 strain (AID 175); settings: S. cerevisiae mlh1 rad18 strain growth inhibition, stronger effect = higher value
Method in brief: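 Compound-treated yeast growth, normalised to vehicle controls. Strain bears defined DNA repair mutations.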

[7] = at 5.0 µM (retest, dose inferred, filed as 0.5)
[8] = at 50.0 µM (retest, dose inferred, filed as 5.0)

Row | SMILES | growth inhibition [1, 7] | growth inhibition [1, 8] | growth inhibition ([1]; at 50.0 µM) | growth inhibition [2, 7] | growth inhibition [2, 8] | growth inhibition ([2]; at 50.0 µM) | growth inhibition [3, 7] | growth inhibition [3, 8] | growth inhibition ([3]; at 50.0 µM) | growth inhibition [4, 7] | growth inhibition [4, 8] | growth inhibition ([4]; at 50.0 µM) | growth inhibition [5, 7] | growth inhibition [5, 8] | growth inhibition ([5]; at 50.0 µM) | growth inhibition [6, 7] | growth inhibition [6, 8] | growth inhibition ([6]; at 50.0 µM)
1 | CCCCCCCCCCCC(=O)[O][Hg][c]1ccccc1 | 99% (active) | 99% (active) | 99.4% (active) | 100% (active) | 100% (active) | 99.7% (active) | 100% (active) | 99% (active) | 99.7% (active) | 99% (active) | 99% (active) | 99.4% (active) | 99% (active) | 99% (active) | 99.5% (active) | 99% (active) | 99% (active) | 99.7% (active)
2 | O=S(=O)(CCl)C(Cl)(Cl)Cl | 9% (inactive) and 5% (inactive) | 92% (active) and 61% (inactive) | 94.5% (active) and 63.5% (inactive) | 13% (inactive) and -32% (inactive) | 66% (inactive) and 49% (inactive) | 94.6% (active) and 62.2% (inactive) | 4% (inactive) and 3% (inactive) | 59% (inactive) and 67% (inactive) | 97% (active) and 51.5% (inactive) | -2% (inactive) and 1% (inactive) | 44% (inactive) and 36% (inactive) | 83.6% (active) and 43.4% (inactive) | 36% (inactive) and 1% (inactive) | 80% (active) and 56% (inactive) | 92.7% (active) and 67.8% (inactive) | 5% (inactive) and 4% (inactive) | 86% (active) and 73% (active) | 95.8% (active) and 69.7% (inactive)
3 | Cn1c2cccc(=O)c-2nc2ccccc21 | -14% (inactive) | 85% (active) | 82.5% (active) | 6% (inactive) | 62% (inactive) | 52.2% (inactive) | 1% (inactive) | 49% (inactive) | 21.3% (inactive) | -22% (inactive) | 34% (inactive) | -2.9% (inactive) | -12% (inactive) | 56% (inactive) | 41.9% (inactive) | 9% (inactive) | 77% (active) | 60% (inactive)
4 | Cc1cc(O)c2c(c1)C(=O)C13C(=C2O)C(=O)C2C(O)C1C1C(O)C3C(=O)C3=C(O)c4c(O)cc(C)cc4C(=O)C321 (configuration not stated) | 18% (inactive) | 44% (inactive) | 69.7% (inactive) | 57% (inactive) | 46% (inactive) | 76.2% (active) | 40% (inactive) | 48% (inactive) | 79.5% (active) | 64% (inactive) | 47% (inactive) | 60.1% (inactive) | 88% (active) | 70% (active) | 80.2% (active) | 34% (inactive) | 42% (inactive) | 69% (inactive)
5 | Cc1ccc(N=P(c2ccccc2)(c2ccccc2)c2ccccc2)cc1.[I][Hg][I] | 99% (active) | 99% (active) | 94.7% (active) | 100% (active) | 100% (active) | 99.7% (active) | 100% (active) | 99% (active) | 98.9% (active) | 99% (active) | 99% (active) | 99% (active) | 99% (active) | 98% (active) | 98.3% (active) | 99% (active) | 99% (active) | 99.3% (active)
6 | O=[N+]([O-])c1cccc(N=Cc2ccc(N(CCCl)CCCl)cc2)c1 | 4% (inactive) | 53% (inactive) | 66% (inactive) | 2% (inactive) | 64% (inactive) | 21.9% (inactive) | 3% (inactive) | 63% (inactive) | 44.4% (inactive) | 2% (inactive) | 54% (inactive) | 26.1% (inactive) | 3% (inactive) | 74% (active) | 8% (inactive) | 7% (inactive) | 74% (active) | 60% (inactive)
7 | Cn1c(=O)c2[nH]cnc2n(C)c1=O.[CH2-]C(Cc1cccc2cc(C(=O)O)c(=O)oc12)OC.[Hg+2].[OH-] (configuration not stated) | 1% (inactive) | 6% (inactive) | 46% (inactive) | -3% (inactive) | 14% (inactive) | 96.7% (active) | -6% (inactive) | 21% (inactive) | 93.5% (active) | 25% (inactive) | -29% (inactive) | 93.2% (active) | -20% (inactive) | -16% (inactive) | 96.8% (active) | -7% (inactive) | 17% (inactive) | 98.3% (active)
8 | O=[N+]([O-])/C=C/c1ccccc1 | 94% (active) | 99% (active) | 98% (active) | 85% (active) | 100% (active) | 99.2% (active) | 62% (inactive) | 99% (active) | 98% (active) | 64% (inactive) | 100% (active) | 98.3% (active) | 85% (active) | 99% (active) | 96.4% (active) | 71% (active) | 100% (active) | 98.1% (active)
9 | CC(C)=[CH][Sb]([Br])([CH]=C(C)C)([CH]=C(C)C)[CH]=C(C)C | -1% (inactive) | 11% (inactive) | 50.8% (inactive) | -4% (inactive) | 17% (inactive) | 33.7% (inactive) | -4% (inactive) | 14% (inactive) | 18.9% (inactive) | -8% (inactive) | 3% (inactive) | -17.4% (inactive) | 11% (inactive) | 13% (inactive) | 30.7% (inactive) | -7% (inactive) | 12% (inactive) | 24.4% (inactive)
